Screening data deposited in PubChem by several laboratories.
A selection: hits, their analogues and other compounds. The true share with any hit is near 3.5%.
GDH-TPI inh = GDH-TPI coupled enzyme inhibition counter-screen; GDH-TPI coupled enzyme counterscreen, NADH absorbance; inhibition, % at 4.8 µM; 1.2% of 360,000 active; in the data active = inhibition above about 30%
FadD28 binding = blocks FadD28 binding to the bisubstrate probe; inhibition, % at 12.5 µM; AID 588549; fluorescence polarization; 0.22% of 360,000 active; in the data active = inhibition above about 8.5%, passing the limit was not always enough
Mtb UGM inh = inhibitors of M. tuberculosis UDP-galactopyranose mutase; 0.06% of 320,000 active; AID 504406; purified UGM, fluorescence polarization probe displacement; inhibition, % at 10 µM; in the data active = inhibition above about 10%, passing the limit was not always enough
Target sequence (P9WIQ1 whole entry, looked up): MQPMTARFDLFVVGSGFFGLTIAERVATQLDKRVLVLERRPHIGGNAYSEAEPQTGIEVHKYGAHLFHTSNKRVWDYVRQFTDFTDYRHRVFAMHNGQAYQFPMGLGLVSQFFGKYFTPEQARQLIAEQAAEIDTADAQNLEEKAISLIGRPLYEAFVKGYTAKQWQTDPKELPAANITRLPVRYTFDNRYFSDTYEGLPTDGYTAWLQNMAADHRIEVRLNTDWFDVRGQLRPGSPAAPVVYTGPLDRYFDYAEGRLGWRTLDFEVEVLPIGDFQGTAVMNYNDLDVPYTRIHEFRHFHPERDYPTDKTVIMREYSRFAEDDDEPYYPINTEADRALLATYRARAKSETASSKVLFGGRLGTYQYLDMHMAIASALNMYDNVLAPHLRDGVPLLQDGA
Rv3671c inh = inhibitors of M. tuberculosis serine protease Rv3671c. 0.048% of 320,000 active. P9WHR9. inhibition, % at 5.96 µM; in the data active = inhibition above about 38%;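 also: extracellular domain of Rv3671c used as enzyme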
Mtb hypoxia inh = inhibitors of hypoxia-regulated fluorescent reporter in Mycobacterium tuberculosis | 0.1% of 300,000 active | M. tuberculosis hypoxia-regulated fluorescent reporter, fluorescence | fluorescence inhibition, % (test concentration not listed) | AID 1159583; in the data active = fluorescence inhibition mostly above about 23%, no sharp cut-off; inactive = mostly below about 17%
FBA Mtb inh = Mtb fructose-bisphosphate aldolase inhibition; P9WQA3; purified M. tuberculosis FBA, fluorescence read-out; inhibition, % at 1 µM; 2.3% of 360,000 active; AID 588726; in the data active = inhibition above about 27%
A number is an active result; – = inactive; · = not tested or not shown; + = active, no number.

SMILES	GDH-TPI inh	FadD28 binding	Mtb UGM inh	Rv3671c inh	Mtb hypoxia inh	FBA Mtb inh
COc1ccc(/C=N/N=C2\SCC(=O)N2c2c(C)n(C)n(-c3ccccc3)c2=O)cc1OC	40.6	–	–	–	·	–
COc1cccc(NC(=S)NN=C2CC(C)(C)Oc3ccc(O)cc32)c1	·	·	·	·	–	·
O=C(NN=Cc1ccc2c(c1)OCO2)c1ccncc1	33	–	·	·	·	–
Cc1c(-c2cccc(NC(=O)c3ccco3)c2)nc2ncccn12	–	–	–	–	–	+
CN(C)N1C(=O)/C(=C/c2ccco2)SC1=Nc1ccccc1	40	–	–	–	–	–
O=C(NCc1cccnc1)c1ccccc1Br	–	–	–	–	–	–
CCOC(=O)c1cc(-c2ccccc2)nc2nc(N(CC)CC)sc12	–	–	–	–	–	65
N#C/C(=C(/O)CN1CCOCC1)c1nc2ccccc2s1	39	–	–	–	·	–
Cc1ccc2c(c1)COc1c3ccc(C(=O)NCCO)cc3nn1-2	–	–	–	–	–	32
Nc1nnc(CC(=O)N/N=C/c2ccc(-c3ccccc3Cl)o2)s1	39	–	–	–	·	–
CCn1c(SCC(=O)O)nnc1-c1cc2c(C)nn(-c3ccccc3)c2s1	–	–	–	–	–	–
CC(CCc1ccccc1)=NNC(=O)CCc1ccccc1	·	·	·	·	–	·
NC(=O)Cn1cc(C=C2C(=O)NC(=O)NC2=O)c2ccccc21	–	–	30	·	–	–
OC1c2ccccc2C(Cc2cncs2)C1Br (configuration not stated)	·	·	·	·	–	·
C#CCOCCOCCOCCNc1nc(N2CCOCC2)nc(N2CCN(C(=O)CCCCCCCCCCNC(=O)C(CO)n3cc(CCCCCN)nn3)CC2)n1 (configuration not stated)	·	·	·	·	–	·
CC1(C)CC(=O)/C(=N/Nc2ccc(Cl)cc2)CO1	31.2	–	–	–	·	–
CC(=NN1CCCCC1)c1ccccc1O	·	·	·	·	–	·
CCOc1cc(C=NNC(=O)c2cccnc2)ccc1OC(=O)c1ccco1	·	·	·	·	–	·
CC(=NNC(=O)c1ccccc1C)c1cccc([N+](=O)[O-])c1	·	·	·	·	–	·
O=C(CC(=O)c1ccccc1)Nc1cc([N+](=O)[O-])ccc1Cl	31	–	–	–	–	–
COc1ccc(C(=O)C2CCCN(Cc3cnc(C)s3)C2)cc1OC (configuration not stated)	–	–	–	–	–	–
COCCNC(=O)/C(C#N)=C/c1cc(Br)c(O)c(OC)c1	–	–	–	–	·	–
CN(C)C=NS(=O)(=O)c1cccn1-c1ncc(C(F)(F)F)cc1Cl	·	·	·	·	–	·
COc1ccc(OCC(=O)NN=Cc2cccc3cccnc23)cc1	·	·	·	·	–	·
CC(=NNC(=O)CCc1c(C)n[nH]c1C)c1ccc([N+](=O)[O-])cc1	·	·	·	·	–	·
SMILES	GDH-TPI inh	FadD28 binding	Mtb UGM inh	Rv3671c inh	Mtb hypoxia inh	FBA Mtb inh
CCOC(=O)C1CCCN(c2ccc([N+](=O)[O-])c3nonc23)C1 (configuration not stated)	–	47	·	·	–	–
Cc1ccc(Nc2c(-c3ccc(N4CCOCC4)cc3)nc3ncccn23)cc1	31	–	–	–	–	–
Cc1ccc2cc(C=NNC(=O)c3ccccc3[N+](=O)[O-])c(Cl)nc2c1	·	·	·	·	–	·
COc1ccc(C(=O)/C=C/N(C)C)cc1OC	34	–	–	–	·	–
CC(/C=N/NC(=O)Cn1cnc2c1c(=O)n(C)c(=O)n2C)=C\c1ccco1	41	–	–	–	·	–
O=C(COc1ccc(C=NNS(=O)(=O)c2ccccc2)cc1)NCc1ccccc1	·	·	·	·	–	·
CC(C)OCCCNC(=O)c1c(N)n(/N=C/c2cccs2)c2nc3ccccc3nc12	–	–	–	–	·	–
O=C(NN=Cc1ccccc1OC(=O)N1CCOCC1)c1cccs1	·	·	·	·	–	·
COc1ccc(C(=O)c2c[nH]c(C(=O)NCCCn3ccnc3)c2)cc1	–	–	–	–	–	–
NC(=O)Cn1c(O)c(N=NC(=O)CNC(=O)/C=C/c2ccccc2)c2ccccc21	37	–	–	–	–	–
O=C(CC1(O)C(=O)Nc2ccccc21)c1ccc(-n2cnnn2)cc1 (configuration not stated)	–	–	–	–	–	–
